Screens (PubChem BioAssay)
FEN1 inh – qHTS Assay for the Inhibitors of Human Flap endonuclease 1 (FEN1) | P39748 | Recombinant FEN1 flap cleavage, fluorescence, 15 min | Potency, µM (titrated, usually from 114 µM), hits mostly inhibitors | 390,000 compounds, 0.35% hits | AID 588795, 2011; also: nearly all actives have a fitted effect of over 65% in size
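Potency values derive from four-parameter Hill fits of normalized qHTS data. The reaction used 10 nM FEN1 preincubated 15 min at room temperature with compound, then 50 nM DNA substrate, read at 0 and 15 min.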
Pol iota inh – qHTS for Inhibitors of Polymerase Iota | DNA polymerase iota (Homo sapiens), Q9UNA4 | Pol iota fluorescent replication assay, 10 min | Potency, µM (doses to about 115 µM), usual class: inhibitors | 390,000 compounds, 1% hits
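Pol iota at 10 nM preincubated 15 min with compounds at room temperature; reaction started with fluorescent substrate, 50 nM final. Fluorescence read kinetically at 0 and 10 min; buffer-only wells as negative control.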
POLB inh – qHTS Assay for Inhibitors of DNA Polymerase Beta; 340,000 compounds, 1.3% hits; AID 485314, 2010; Potency, µM (titrated, usually from 114 µM), actives largely listed as inhibitors; Pol beta primer extension/strand displacement, fluorescence kinetic; P06746
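Human Pol beta at 10 nM; strand-displacement substrate 50 nM final. Compound exposure 15 min at room temperature before start, reaction 10 min at room temperature.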
Pol kappa inh – qHTS for Inhibitors of Polymerase Kappa; DNA polymerase kappa (Homo sapiens), Q9UBT6; AID 588579, 2011; 400,000 compounds, 0.53% hits; purified Pol kappa, fluorescent DNA synthesis assay, 10 min; Potency, µM (titrated, usually from 107 µM), most hits filed as inhibitors
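Readout: fluorescence, taken kinetically at 0 and 10 min. Conditions: 10 nM Pol kappa, 15 min RT compound preincubation, 50 nM substrate final. Controls: enzyme-free buffer wells.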
Pol eta inh – qHTS for Inhibitors of Polymerase Eta; Potency, µM (doses to about 114 µM), actives largely listed as inhibitors; DNA polymerase eta (Homo sapiens), Q9Y253; recombinant Pol eta, fluorescent DNA replication assay; 390,000 compounds, 1.2% hits; AID 588591, 2011
Target sequence (Q9Y253 whole entry, looked up): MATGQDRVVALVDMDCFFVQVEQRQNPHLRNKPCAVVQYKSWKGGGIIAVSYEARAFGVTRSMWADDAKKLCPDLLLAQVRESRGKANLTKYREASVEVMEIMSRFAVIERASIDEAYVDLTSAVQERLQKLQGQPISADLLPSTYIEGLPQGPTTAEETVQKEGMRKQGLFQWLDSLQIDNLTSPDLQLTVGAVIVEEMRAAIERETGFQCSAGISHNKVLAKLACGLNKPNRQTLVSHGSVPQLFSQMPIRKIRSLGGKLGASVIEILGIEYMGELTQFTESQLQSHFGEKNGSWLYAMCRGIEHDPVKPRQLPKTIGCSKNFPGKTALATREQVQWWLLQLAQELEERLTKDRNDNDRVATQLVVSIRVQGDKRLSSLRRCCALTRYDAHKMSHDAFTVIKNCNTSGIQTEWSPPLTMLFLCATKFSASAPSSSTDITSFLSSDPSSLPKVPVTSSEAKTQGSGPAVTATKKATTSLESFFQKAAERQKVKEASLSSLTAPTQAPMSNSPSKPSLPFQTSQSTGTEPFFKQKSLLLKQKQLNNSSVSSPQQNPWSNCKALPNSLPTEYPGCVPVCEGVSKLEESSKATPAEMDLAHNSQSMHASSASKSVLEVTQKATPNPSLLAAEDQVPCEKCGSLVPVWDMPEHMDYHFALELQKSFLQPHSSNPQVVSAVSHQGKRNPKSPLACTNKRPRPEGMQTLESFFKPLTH
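Pol eta (10 nM) was preincubated with compounds for 15 min at room temperature, after which fluorescent replication substrate (50 nM final) was added to start the reaction. Fluorescence was read kinetically at 0 and 10 min.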
PI5P4K alpha inh – qHTS for Inhibitors of phosphatidylinositol 5-phosphate 4-kinase (PI5P4K) | Phosphatidylinositol 5-phosphate 4-kinase type-2 alpha (Homo sapiens), P48426 | PI5P4Kalpha enzyme, ADP-Glo luminescence, 60 min; active compounds read low | max response, % | 330,000 compounds, 1.2% hits; active = max response of -50% or lower; inconclusive = between -30% and -50%; inactive = -30% or higher; also: value at the top dose of about 77 µM
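Single end-point luminescence (ADP-Glo) quantified ADP from PI5P4Kalpha turnover; ATP 5 microM final, 1 h at RT, 0.1% CHAPS and 0.28 mM EGTA in HEPES pH 7.4.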
Each line names hits and unclear results; the compound was inactive in the other large screens; ! = not active in a repeat. This is a sample that favours compounds with a hit; in the whole collection about 2.8% have one here. Unless noted, calls follow the shape of the dose curve; as a rule, active = well fitted curve in the direction sought with a large enough effect; inconclusive = small, poorly fitted or top-dose-only effect, or another doubt; inactive = no such curve, though single readings can be large; an effect the other way counts as inactive or inconclusive.

Cc1cccc(NC(=O)c2cc(-c3ccc(C)c(C)c3O)n[nH]2)c1	Pol iota inh 79µM
COc1ccc(-c2nc3cccc(C)n3c2Nc2ccc(C)cc2)cc1	none (no result: POLB inh, Pol eta inh, PI5P4K alpha inh)
COc1ccc([C@@H]2CNC(=O)C2)cc1OC1CCCC1	none (no result: FEN1 inh, Pol iota inh, POLB inh, Pol eta inh, PI5P4K alpha inh)
O=C(O)CSc1cc(C(=O)c2cc(F)ccc2O)cn2c(=O)c3c(-c4ccccc4)csc3nc12	FEN1 inh inconclusive, Pol iota inh inconclusive, POLB inh inconclusive, Pol kappa inh inconclusive, Pol eta inh 22.4µM, PI5P4K alpha inh inconclusive
COc1ccc(/C=C\c2onc(C)c2S(=O)(=O)N2CCC(C(=O)Nc3ccc(F)cc3F)CC2)cc1	none (no result: PI5P4K alpha inh)
Cc1ccc(S(=O)(=O)c2nnn3c2nc(NCCCN2CCCC2=O)c2ccccc23)cc1C	none
Cc1ccc(N(C(=O)CNC(=O)c2ccco2)C(C(=O)NC2CCCCC2)c2cccnc2)c(C)c1 (centres undefined)	none
CCC(Sc1nc2ccccc2c2nc(CCn3cncc3C)nn12)C(=O)Nc1cccc(OC)c1 (centres undefined)	POLB inh 50µM (no result: PI5P4K alpha inh)
CCOc1ccc(-c2cc(C(=O)NCCCN3CCCC3)c3ccccc3n2)cc1	none
CSc1ncc(C(=O)Nc2c(C)cccc2C)c(-c2ccccc2)n1	none (no result: PI5P4K alpha inh)
Oc1cccc(/C=N/N=C/c2cccc(O)c2O)c1O	Pol iota inh inconclusive, POLB inh 0.316µM, Pol kappa inh 11.2µM, Pol eta inh 2.82µM
CC(CCc1ccco1)NC(=O)CCc1nnc2ccc(NCc3ccc(Cl)cc3)nn12 (centres undefined)	Pol iota inh 25µM, Pol kappa inh 79µM
O=C(Nc1ccccn1)C(=O)Nc1ccccn1	none
Cc1cc(C)cc(NC(=O)Cn2c(=O)n(CCC(C)C)c(=O)c3cccnc32)c1	none (no result: PI5P4K alpha inh)
COc1ccc(CCNC(=O)CSc2ccccc2)cc1OC	Pol iota inh inconclusive
CC(CCc1ccco1)NC(=O)CCc1nnc2ccc(NCc3ccccc3Cl)nn12 (centres undefined)	none
O=S(=O)(Nc1ccc(O)c(NS(=O)(=O)c2ccccc2)c1)c1ccccc1	none
CC(=O)N1CCCc2cc(S(=O)(=O)N3CCN(c4ccc(F)cc4)CC3)ccc21	none (no result: PI5P4K alpha inh)
NS(=O)(=O)c1ccc(CCNC(=O)c2ccc(NC3=NC4CS(=O)(=O)CC4S3)cc2)cc1 (centres undefined)	none
COc1ccc(CCNc2nc(SCc3ccc(Cl)cc3)nc3ccccc23)cc1OC	none (no result: PI5P4K alpha inh)
O=C(COc1ccc(Br)cc1)N/N=C1/SCC(=O)N1Cc1ccco1	PI5P4K alpha inh -67
O=C(CCc1nc2sc3c(c2c(=O)[nH]1)CCCC3)Nc1cccc(Cl)c1	Pol iota inh 79.4µM, Pol eta inh 12.6µM, PI5P4K alpha inh inconclusive (no result: POLB inh)
CCc1c(O)nc(SCC(=O)NCc2ccco2)[nH]c1=O	Pol iota inh inconclusive
O=C(O)CC1(c2ccccc2)C(=O)c2ccccc2C1=O	none
CCc1ccc(/C=C/C(=O)c2cc(Br)ccc(=O)c2O)cc1	FEN1 inh inconclusive, Pol iota inh inconclusive, POLB inh 16µM, Pol kappa inh inconclusive, Pol eta inh inconclusive
O=C(Cn1ncc2c3ccccc3n(Cc3cccc(Cl)c3)c2c1=O)N1CCCCCC1	Pol iota inh inconclusive, POLB inh 25µM (no result: PI5P4K alpha inh)
CN(CC(=O)Nc1ccc(Cl)cc1)C(=O)CCc1nc2sc3c(c2c(=O)[nH]1)CCCC3	Pol iota inh 28.2µM, Pol eta inh inconclusive, PI5P4K alpha inh inconclusive (no result: POLB inh)
COc1cccc(/C(O)=C2/C(=O)C(=O)N(Cc3cccnc3)C2c2ccco2)c1 (centres undefined)	Pol iota inh inconclusive, POLB inh inconclusive (no result: PI5P4K alpha inh)
COc1ccc(C(=O)N2CCN(c3ccccc3Cl)CC2)cc1S(=O)(=O)NC1CC1	none (no result: POLB inh)
CCn1ccc2cc(S(=O)(=O)N3CCC(C(=O)NCCOC)CC3)ccc21	none (no result: PI5P4K alpha inh)
COc1cccc(CNC(=O)CCc2c(C)c3cc4c(C)coc4c(C)c3oc2=O)c1	Pol iota inh inconclusive, POLB inh 25µM, Pol eta inh inconclusive (no result: PI5P4K alpha inh)
CN(C)c1ccc(/C=C/c2sc3ccccc3[n+]2CCCCI)cc1	FEN1 inh inconclusive, Pol iota inh 79.4µM, Pol kappa inh 50.1µM (no result: POLB inh, Pol eta inh, PI5P4K alpha inh)
COc1ccc(-n2nc(C(=O)Nc3ccccn3)c3c4ccccc4n(C)c3c2=O)cc1	none (no result: Pol eta inh, PI5P4K alpha inh)
COc1cc(/C=C2\C(=N)N3N=C(S(C)(=O)=O)SC3=NC2=O)ccc1OCCOc1ccccc1C	POLB inh 50µM, Pol eta inh 50µM, PI5P4K alpha inh -57
CNC(=O)c1[nH]nc2c1CCc1ccccc1-2	none
Cc1ccc(CNC(=O)c2cc3c(s2)-c2c(C)cccc2OC3)cc1	Pol iota inh inconclusive, POLB inh 14µM (no result: PI5P4K alpha inh)
Cc1cc(C)cc(NC(=O)c2sc3nc(-c4cc5ccccc5oc4=O)[nH]c(=O)c3c2C)c1	none (no result: PI5P4K alpha inh)
O=C1c2cccc([N+](=O)[O-])c2C(=O)N1CCO	none
CCc1ccc(C(=O)CSc2n[nH]c(C)n2)cc1	Pol iota inh inconclusive, PI5P4K alpha inh -57
Cc1ccc(CNS(=O)(=O)c2cc(C(=O)Nc3cccc(C(F)(F)F)c3)ccc2F)cc1	none (no result: PI5P4K alpha inh)
COc1ccc(Nc2nnc(-c3ccc(C)c(S(=O)(=O)NCc4nc5ccccc5[nH]4)c3)c3ccccc23)cc1	none (no result: PI5P4K alpha inh)
CNS(=O)(=O)c1cc(-c2nnc(Nc3cc(C)ccc3C)c3ccccc23)ccc1C	Pol iota inh inconclusive (no result: PI5P4K alpha inh)
COC(=O)[C@@]12C[C@@H](CC(=O)NCc3cccc(C(F)(F)F)c3)C(=O)N(CCc3ccc(OC)c(OC)c3)C1=CCC(C)(C)C2	none (no result: FEN1 inh, Pol iota inh, POLB inh, Pol kappa inh, Pol eta inh)
O=C(Nc1ccc(Cl)cc1F)c1ccc(COc2c(F)c(F)c(F)c(F)c2F)o1	POLB inh 45µM, Pol eta inh 20µM
COc1ccc2nc(NC(=O)c3nc(S(=O)(=O)Cc4ccccc4F)ncc3Cl)sc2c1	Pol iota inh inconclusive, POLB inh 5.6µM, Pol kappa inh inconclusive, Pol eta inh inconclusive (no result: PI5P4K alpha inh)
CC1=Nc2ccc(C)cc2/C1=C/c1c(N)n2c(S(=O)(=O)C(C)C)nsc2nc1=O	FEN1 inh inconclusive, Pol iota inh inconclusive, POLB inh inconclusive, Pol eta inh inconclusive, PI5P4K alpha inh -85
Cc1ccccc1Nc1nnc(SCC(=O)NC(=O)NCc2ccco2)s1	FEN1 inh inconclusive, Pol iota inh 22µM, POLB inh inconclusive, Pol kappa inh inconclusive, Pol eta inh inconclusive (no result: PI5P4K alpha inh)
O=C(OCc1cc(=O)n2nc(-c3cccs3)sc2n1)c1ccccc1	Pol iota inh 79µM, POLB inh 35µM, Pol eta inh 79µM (no result: PI5P4K alpha inh)
Cc1nn(CCC(=O)O)c2nc(-c3cccnc3)cc(C(F)(F)F)c12	none
Nc1cc(N)cc(-c2nc3ccccc3[nH]2)c1	Pol eta inh inconclusive, PI5P4K alpha inh -64
COc1ccccc1C(C)NCC(=O)NC(=O)NCc1ccco1 (centres undefined)	Pol iota inh 50µM, Pol eta inh inconclusive (no result: POLB inh)
